In PubChem BioAssay (Tox21) one finds Potency, outcome and max response data, which are given here for 13 compounds.

A short description of assay [1]: qHTS RealTime-Glo MT Cell Viability Assay in HEK293 cells - 16 hour (AID 1224872). Note: top concentration of the series differs between compounds; nearly all actives have a fitted effect of over 50% in size. In outline: (§1)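 Quantitative high-throughput screen of the Tox21 10K library in HEK293: cells and RealTime-Glo reagents plated together, compound added at 5 h, luminescence monitored through 40 h at 37 C.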
On the technique in general: Quantitative high-throughput screening tests each substance at several concentrations.

Assay [2] in a line: qHTS RealTime-Glo MT Cell Viability Assay in HepG2 cells - 8 hour (AID 1224873). Note: nearly all actives have a fitted effect of over 55% in size. In outline:
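HepG2 cells (600/well) mixed with RealTime-Glo MT reagent, settled 5 h at 37 C/5% CO2 before compound addition. Nonlytic NanoLuc luminescence from viable-cell prosubstrate reduction read repeatedly during 40 h treatment at 37 C.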

Assay [3] is described as follows: qHTS RealTime-Glo MT Cell Viability Assay in HEK293 cells - 40 hour (AID 1224874). Note: nearly all actives have a fitted effect of over 50% in size. Note: potency is the fitted concentration of half-maximal effect. The conditions noted are these: RealTime-Glo luminescence; max response: active compounds read low. Summed up: (§2)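 Luminescence readout at each listed time point; HEK293, 600 cells/well, RealTime-Glo MT reagent added with cells; compounds pinned (23 nL in DMSO) after 5 h at 37 C; continuous culture at 37 C.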

A short description of assay [4]: A CellTox Green Cytotoxicity Assay to monitor cytotoxicity in HEK293 cells - 24 hour (AID 1224875). Note: series mostly up to about 77 µM; nearly all actives have a fitted effect of over 45% in size. In outline:
(§3)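 Read-out: fluorescence of a cell-impermeant cyanine dye staining DNA of dead cells, proportional to cytotoxicity. HEK293, 600 cells/well with reagent, compound (23 nL DMSO) added after 5 h; reads at 0, 8, 16, 24, 32, 40 h.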

Assay [5] can be described thus: A CellTox Green Cytotoxicity Assay to monitor cytotoxicity in HepG2 cells - 16 hour (AID 1224876). Note: nearly all actives have a fitted effect of over 45% in size. Summed up:
(§4)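 HepG2, 600 cells/well premixed w/ CellTox Green; 5 h settle, 37 C/5% CO2; pintool cpd add (DMSO); 37 C, 40 h; fluorescence read at 0, 8, 16, 24, 32, 40 h.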

The nature of assay [6]: A CellTox Green Cytotoxicity Assay to monitor cytotoxicity in HepG2 cells - 24 hour (AID 1224878). Note: nearly all actives have a fitted effect of over 45% in size. In outline:
as §4

Assay [7] can be described thus: A CellTox Green Cytotoxicity Assay to monitor cytotoxicity in HepG2 cells - 40 hour (AID 1224879). Note: nearly all actives have a fitted effect of over 40% in size. Note: potency is the fitted concentration of half-maximal effect. Summed up: as §4
Assay [8] in a line: qHTS RealTime-Glo MT Cell Viability Assay in HEK293 cells - 0 hour (AID 1224880). Note: nearly all actives have a fitted effect of over 45% in size. Note: potency is the fitted concentration of half-maximal effect. Summed up: as §2
Assay [9] is described as follows: A CellTox Green Cytotoxicity Assay to monitor cytotoxicity in HEK293 cells - 32 hour (AID 1224881). Note: nearly all actives have a fitted effect of over 40% in size. In outline:
as §3

Assay [10] in a line: A CellTox Green Cytotoxicity Assay to monitor cytotoxicity in HepG2 cells - 0 hour (AID 1224882). Note: nearly all actives have a fitted effect of over 35% in size. In outline:
as §4

The nature of assay [11]: A CellTox Green Cytotoxicity Assay to monitor cytotoxicity in HepG2 cells - 32 hour (AID 1224883). Note: nearly all actives have a fitted effect of over 50% in size. Note: potency is the fitted concentration of half-maximal effect. Summed up: as §4
Assay [12] is described as follows: A CellTox Green Cytotoxicity Assay to monitor cytotoxicity in HEK293 cells - 8 hour (AID 1224884). Note: nearly all actives have a fitted effect of over 35% in size. In outline:
as §3

Assay [13] is described as follows: qHTS RealTime-Glo MT Cell Viability Assay in HepG2 cells - 16 hour (AID 1224885). Note: nearly all actives have a fitted effect of over 50% in size. In outline:
(§5)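 Compound treatment began 5 h after plating HepG2 cells (600/well) with NanoLuc luciferase and prosubstrate. Plates stayed at 37 C for 40 h; luminescence was captured at six time points, 0 h through 40 h.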

A short description of assay [14]: qHTS RealTime-Glo MT Cell Viability Assay in HEK293 cells - 24 hour (AID 1224886). In outline:
as §1

Assay [15] is described as follows: qHTS RealTime-Glo MT Cell Viability Assay in HEK293 cells - 8 hour (AID 1224887). Summed up: as §2
The nature of assay [16]: A CellTox Green Cytotoxicity Assay to monitor cytotoxicity in HEK293 cells - 16 hour (AID 1224888). Note: nearly all actives have a fitted effect of over 35% in size. In outline:
as §3

Assay [17] in a line: qHTS RealTime-Glo MT Cell Viability Assay in HepG2 cells - 0 hour (AID 1224889). Note: nearly all actives have a fitted effect of over 50% in size. Note: potency is the fitted concentration of half-maximal effect. Summed up: as §5
The nature of assay [18]: A CellTox Green Cytotoxicity Assay to monitor cytotoxicity in HepG2 cells - 8 hour (AID 1224890). Note: nearly all actives have a fitted effect of over 45% in size. Summed up: as §4
A short description of assay [19]: qHTS assay to identify small molecule antagonists of the estrogen receptor alpha (ER-alpha) signaling pathway using the BG1 cell line in the presence of 0.1 nM 17-beta-estradiol - cell viability counter screen (AID 1259241). Note: nearly all actives have a fitted effect of over 40% in size. In outline: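 Cytotoxicity counter-screen: live-cell protease activity measured by fluorescence (30 min reagent step) in the same wells. Cells were VM7Luc4E2 with endogenous ER-alpha and ERE-driven luciferase, treated 22 hr at 37C alongside 0.1 nM 17beta-estradiol final.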

Assay [20] in a line: qHTS RealTime-Glo MT Cell Viability Assay in HepG2 cells - 32 hour (AID 1224877). Note: nearly all actives have a fitted effect of over 55% in size. Summed up: as §5

Unmarked numbers belong to inactive results. Results filed as inconclusive are left out. Active and inactive are the calls of the source. Calls come from the whole dose curve; as a rule, active = well fitted curve in the direction sought with a large enough effect in the repeat runs; inconclusive = weak or mixed curves; inactive = no such curve, though single readings can be large; an effect the other way counts as inactive or inconclusive.
% is set by controls: 0 for no effect and ±100 for the full control effect.

On to `CC[N+](CC)(CC)CCOc1cccc(OCC[N+](CC)(CC)CC)c1OCC[N+](CC)(CC)CC`, for which the Potency result in [1], in assay [7], in [8], in [10], in [11] and in assay [14] was “inactive” throughout. Also, the Potency result in assay [15] and in assay [17] was “inactive” in each case. Moreover, the result in assay [2], in [4], in assay [5], in assay [6], in assay [9] and in assay [12] was inactive. In addition, the outcome in assay [13], in assay [16], in [18] and in [19] was inactive. In addition, the max response in [3] is 2.7%.
For the compound `CCCn1cc[n+](C)c1C`, the Potency entry in assay [1], in assay [7], in assay [8], in [10], in [11] and in assay [14] was “inactive” each time. In addition, the Potency result in assay [15] and in [17] was “inactive” in each case. Besides, the compound was classed as inactive in [2], in assay [4], in assay [5], in assay [6], in assay [12] and in assay [13]. In addition, the outcome in assay [16], in [18] and in assay [19] was inactive. Moreover, in [3], the max response was 0.77%.
Consider `CCN1C=CN(C)C1C` (stereo not given), for which the Potency result in assay [1], in [7], in [8], in assay [10], in assay [14] and in assay [15] was “inactive” throughout. The outcome in [2], in [4], in [5], in [6], in assay [9] and in assay [12] was inactive. The result in assay [13], in assay [16], in [18] and in assay [19] was inactive. The max response in [3] was 0.14%.
On to `C[N+]1(C)[C@@H]2CC(OC(=O)[C@H](CO)c3ccccc3)C[C@H]1[C@@H]1O[C@@H]12` (stereo not given in full), for which the result in assay [4], in [5], in [6], in [12], in assay [16] and in assay [18] was inactive. For the same compound, the result in assay [19] was inactive. Also, the Potency entry in assay [7] and in assay [10] was “inactive” throughout.
`CC(=O)O[C@@]12CO[C@@H]1C[C@H](O)[C@@]1(C)C(=O)[C@H](O)C3=C(C)[C@@H](OC(=O)[C@H](O)[C@@H](NC(=O)OC(C)(C)C)c4ccccc4)C[C@@](O)([C@@H](OC(=O)c4ccccc4)[C@H]21)C3(C)C`: the outcome in assay [2], in assay [4], in [5], in assay [9], in [12] and in assay [13] was inactive. The compound was classed as inactive in assay [16], in [18] and in [19]. Besides, the Potency in [3] was 33.8 nM (active); in [7] it was 6 nM (active); in assay [11], 6.7 nM (active). Further, the Potency result in [20], in assay [8], in assay [10], in assay [15] and in [17] was “inactive” in each case.
On to `CC1OC1C1CCC2(C)OC2C1` (stereo not given), for which the Potency entry in [1], in [20], in assay [8], in assay [10], in assay [14] and in assay [15] was “inactive” each time. Besides, the Potency entry in [17] was “inactive”. The result in assay [2], in [4], in assay [12], in assay [13], in assay [16] and in assay [18] was inactive. Moreover, the result in assay [19] was inactive. Also, the max response in [3] is 1.23%.
Consider `CCCc1nn(C)c2c(=O)[nH]c(-c3cc(S(=O)(=O)N4CCN(C)CC4)ccc3OCC)nc12`, for which the compound was classed as inactive in assay [2], in [4], in assay [5], in assay [6], in [9] and in assay [12]. Moreover, the outcome in assay [13], in assay [16], in assay [18] and in assay [19] was inactive. Also, the Potency result in [20], in assay [7], in assay [8], in assay [10], in assay [11] and in assay [15] was “inactive” each time. For the same compound, the Potency result in assay [17] was “inactive”.
As to `CC1=C(C/C=C(\C)CCC[C@H](C)CCC[C@H](C)CCCC(C)C)C(=O)c2ccccc2C1=O`, the compound was called inactive in [2], in [4], in assay [5], in assay [6], in [9] and in [13]. The call in assay [16], in assay [18] and in assay [19] was inactive. Besides, the Potency result in [20], in [7], in assay [10], in [11], in assay [15] and in assay [17] was “inactive” each time.
For `CCCC(=O)O[C@]1(C(=O)CC)CC[C@H]2[C@@H]3CCC4=CC(=O)CC[C@]4(C)[C@H]3[C@@H](O)C[C@@]21C`, the Potency entry in [1], in assay [20], in [7], in assay [10], in assay [11] and in [15] was “inactive” throughout. Further, the compound was called inactive in [2], in [4], in assay [5], in [6], in assay [9] and in [12]. Moreover, the compound was called inactive in assay [13], in [16], in assay [18] and in assay [19]. Further, the Potency is 12000 nM (active) in assay [8] and 1690 nM (active) in assay [17].
On to `COC(=O)Nc1ccc(Cl)c(Cl)c1`, for which the compound was called inactive in [2], in [4], in assay [5], in assay [6], in [12] and in assay [13]. The compound was called inactive in [16], in assay [18] and in assay [19]. Besides, the max response in assay [3] is -27.2%. In addition, the Potency entry in assay [20], in [7], in assay [8] and in assay [10] was “inactive” each time.
In the case of `C=C(C)C(=O)OCCOCCOCCOCCOC(=O)C(=C)C`, the Potency entry in [1], in assay [20], in assay [7], in assay [8], in [10] and in [11] was “inactive” in each case. Also, the Potency entry in [14] and in assay [15] was “inactive” throughout. Also, the compound was classed as inactive in assay [2], in assay [4], in assay [5], in assay [6], in assay [9] and in [12]. Further, the compound was classed as inactive in [13], in assay [16], in [18] and in assay [19].
With `COc1cc2c(cc1OC)-c1cc3ccc(OC)c(OC)c3c[n+]1CC2`, the call in assay [2], in assay [4], in assay [5], in [6], in assay [12] and in [13] was inactive. The result in assay [16], in assay [18] and in assay [19] was inactive. In assay [3], the Potency is 44100 nM (active). For the same compound, the Potency result in assay [7], in assay [8], in assay [10], in assay [11], in assay [15] and in assay [17] was “inactive” throughout.
As to `NCCCC(N)(C(=O)O)C(F)F` (stereo not given), the Potency entry in assay [1], in assay [7], in [10], in assay [11], in assay [14] and in [15] was “inactive” in each case. In [17], the Potency entry is “inactive”. Also, the compound was classed as inactive in [2], in [4], in [5], in [6], in assay [9] and in assay [13]. The compound was called inactive in assay [16], in assay [18] and in [19]. Further, the max response in assay [3] was 0.24%.
